molecular target: Pyruvate kinase PKLR (Homo sapiens) (UniProt P30613); test: qHTS for Activators of Human Muscle Isoform 2 Pyruvate Kinase (PK): Extended Characterization using Reticulocyte PK; conditions: purified hPK-R, Kinase-Glo ATP luminescence, 1 h; series mostly up to 57.5 µM; activity change, positive = activation: at the top concentration
Text: Human pyruvate kinase reticulocyte (hPK-R) enzyme was supplied as a highly purified (>95% pure) preparation from Structural Genomics Consortium in Toronto (Ontario, Canada) and assayed for its ability to generate ATP from ADP using phosphoenolpyruvate (PEP) as a substrate. ATP generation was detected in a coupled reaction by luciferase-mediated luminescence, an ATP-dependent process. Pyruvate kinase substrates, PEP and ADP, were present in the assay at Km and approximately 10-fold below Km respectively. The enzyme was assayed at an intermediate level of activity to screen for both inhibitors and activators. NIH Chemical Genomics Center [NCGC] NIH Molecular Libraries Probe Centers Network [MLPCN] MLPCN Grant: MH085679 Assay Submitter (PI): Matthew G. Vander Heiden, Harvard Medical School
Three uL of substrate mix (at r.t.) in assay buffer (50 mM Imidazole pH7.2, 50 mM KCl, 7 mM MgCl2, 0.01% Tween 20, 0.05% BSA) was dispensed into white solid bottom 1,536 well microtiter plates so that the final concentrations of substrates in the assay were 0.1 mM ADP and 0.5 mM PEP. 23 nL of compound were delivered by a pin tool and 1 uL of enzyme mix (final concentration of 0.1 nM) in assay buffer (4 degree Celsius) was added. Plates were incubated at room temperature for 1 hour. Two uL of detection mix (Kinase-Glo, Promega; at 4 degree Celsius protected from light) was added and luminescence read by a ViewLux (Perkin Elmer) at 1 second exposure/plate. Data were normalized to the uninhibited (row 31). Additionally, a no enzyme and 5-fold enzyme control was dispensed in row 32, split equally between the two conditions.

Sequence of Pyruvate kinase PKLR (Homo sapiens) (P30613 whole entry, looked up, canonical isoform): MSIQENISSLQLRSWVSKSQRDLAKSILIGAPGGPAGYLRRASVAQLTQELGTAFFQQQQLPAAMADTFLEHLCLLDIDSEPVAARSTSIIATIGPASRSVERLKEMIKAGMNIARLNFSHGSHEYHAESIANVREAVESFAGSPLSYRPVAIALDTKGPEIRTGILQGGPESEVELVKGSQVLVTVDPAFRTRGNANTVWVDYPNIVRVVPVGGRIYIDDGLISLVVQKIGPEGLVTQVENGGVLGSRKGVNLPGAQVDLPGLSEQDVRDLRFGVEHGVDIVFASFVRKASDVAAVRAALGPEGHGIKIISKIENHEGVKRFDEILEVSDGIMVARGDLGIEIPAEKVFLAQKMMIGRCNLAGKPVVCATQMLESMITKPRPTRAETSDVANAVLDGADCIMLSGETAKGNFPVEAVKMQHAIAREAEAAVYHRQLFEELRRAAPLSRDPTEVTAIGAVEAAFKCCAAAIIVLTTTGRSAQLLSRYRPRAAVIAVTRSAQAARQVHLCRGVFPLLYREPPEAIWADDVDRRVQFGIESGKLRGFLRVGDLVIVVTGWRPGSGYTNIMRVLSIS

Activity change, positive = activation, inactive:
Cc1cc2c(s1)c1cnn(Cc3c(Cl)ccc(C)c3F)c(=O)c1n2C -1.16%
Cc1cc2c(s1)c1cnn(Cc3ccc(F)cc3F)c(=O)c1n2C -0.917%
COc1cccc(Cn2ncc3c4sc(S(C)=O)cc4n(C)c3c2=O)c1 (stereo not given) 11.7%
Cc1cc2c(s1)c1cnn(Cc3cc(F)c(F)cc3F)c(=O)c1n2C 5.17%
Cc1cc2c(s1)c1cnn(Cc3cc(F)ccc3F)c(=O)c1n2C -18.9%
